For seven molecules, growth results are on record in PubChem BioAssay (NCI).

Compounds without any hit were thinned out: in the full panel of roughly 83,000, 20% have a hit.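 48-hour exposure, single concentration, 96-well plates; percent growth endpoint where 0 means no net growth. Active: below 10.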 Values without a mark were called inactive. Activity calls are given as the source filed them.

Test systems include NCI-H226 lung; NCI-H322M lung; HOP-62 NSCLC; NCI-H460 lung; HOP-92 NSCLC; NCI-H522 lung; A549/ATCC NSCLC; 786-0 renal; COLO 205 colon; DU-145 prostate; K-562 leukemia; MALME-3M melanoma; MDA-MB-231 breast; RXF 393 renal; SF-268 CNS; SF-295 CNS; SF-539 CNS; UACC-257 melanoma; M14 melanoma.
What all share (test): NCI-60 one-dose screen, 48 h (100 = growth as untreated, 0 = no growth, -100 = all killed)
What all share (details): 10 µM unless noted

On to `CCOC(=O)c1c(NC(=O)c2ccc(C(F)(F)F)cc2)sc2c3c(ccc12)OCN(C)C3`, for which the growth with NCI-H226 lung is 97%; in the assay on NCI-H322M lung, 73.4%; in the assay on HOP-62 NSCLC, -53.2% (active); in the assay on NCI-H460 lung, -17.8% (active); with HOP-92 NSCLC, 14.5%; in the assay with NCI-H522 lung, -60.3% (active). Also, the growth in the assay with A549/ATCC NSCLC was -37.9% (active); in the assay with 786-0 renal, 30.8%; in the assay on COLO 205 colon, -22% (active); in the assay on DU-145 prostate it was 21.6%; with K-562 leukemia, -28.3% (active); with MALME-3M melanoma, 72.6%. Moreover, the growth in the assay with MDA-MB-231 breast was 10.9%; in the assay on RXF 393 renal, -70% (active); with SF-268 CNS, 63.6%; in the assay on SF-295 CNS, 66.2%; with SF-539 CNS, -73.1% (active); with UACC-257 melanoma it was 71.6%. Moreover, the growth with M14 melanoma was 30.1%.

As for `CC1=C(C)C(=O)C(Nc2cccc(C(F)(F)F)c2)=C(Br)C1=O`, the growth in the assay with NCI-H226 lung was 83.2%; with NCI-H322M lung it was 100%; in the assay on HOP-62 NSCLC, 81.1%; in the assay with NCI-H460 lung, 96.4%; in the assay on HOP-92 NSCLC, 25%; in the assay with NCI-H522 lung it was 29.2%. Moreover, the growth in the assay on A549/ATCC NSCLC was 94.4%; in the assay with 786-0 renal, 97%; in the assay on COLO 205 colon it was 115%; with DU-145 prostate it was 105%; in the assay with K-562 leukemia, -17.9% (active); with MALME-3M melanoma it was 101%. Also, the growth was 69.2% with MDA-MB-231 breast; 105% with RXF 393 renal; 97.7% in the assay with SF-268 CNS; 106% in the assay on SF-295 CNS; 96% in the assay with SF-539 CNS; 88.1% with UACC-257 melanoma. Besides, in the assay on M14 melanoma, the growth is 99%.

On to `CC(C)(C)OC(=O)NCc1ccc(CNc2c([N+](=O)[O-])cnc3ccccc23)cc1`, for which the growth with NCI-H226 lung is 55.2%; with NCI-H322M lung, 91.6%; in the assay on HOP-62 NSCLC, 58.5%; with NCI-H460 lung, 70.1%; in the assay on HOP-92 NSCLC, 32.1%; in the assay on NCI-H522 lung, 62.4%. Also, the growth with A549/ATCC NSCLC was 72.2%; in the assay on 786-0 renal, 73.8%; in the assay with COLO 205 colon, 80.1%; with DU-145 prostate, 77.4%; in the assay with K-562 leukemia it was 28.5%; with MALME-3M melanoma it was 86.4%. Also, the growth was 72.8% in the assay on MDA-MB-231 breast; 105% in the assay with RXF 393 renal; 77% in the assay with SF-268 CNS; 33.4% in the assay with SF-295 CNS; 82.8% in the assay on SF-539 CNS; 49% in the assay on UACC-257 melanoma. In addition, the growth in the assay on M14 melanoma is 76%.

As for `Cc1csc(/N=C(N)/N=C(\N)c2cccc(Br)c2)n1`, the growth is 88.9% with NCI-H226 lung; 95.6% in the assay with NCI-H322M lung; 85.3% with HOP-62 NSCLC; 98.1% with NCI-H460 lung; 69.9% in the assay on HOP-92 NSCLC; 80% with NCI-H522 lung. Further, the growth with A549/ATCC NSCLC was 101%; in the assay on 786-0 renal, 97.3%; in the assay on COLO 205 colon, 95.3%; in the assay on DU-145 prostate it was 105%; in the assay with K-562 leukemia, 57%; in the assay with MALME-3M melanoma it was 97.7%. The growth in the assay with MDA-MB-231 breast was 96%; with RXF 393 renal it was 94.1%; with SF-268 CNS, 91.7%; in the assay with SF-295 CNS, 94.1%; in the assay on SF-539 CNS, 92.6%; in the assay with UACC-257 melanoma, 102%. Besides, the growth in the assay with M14 melanoma was 86.6%.

For `CCCCCCNC(=O)Oc1ccc(/C(=C(/C)c2ccc(Cl)cc2)c2ccc(OCCN3CCCCCC3)cc2)cc1`, the growth with NCI-H226 lung is 83.2%; in the assay with NCI-H322M lung it was 96.8%; in the assay on HOP-62 NSCLC it was 76.8%; in the assay with NCI-H460 lung, 40.9%; with HOP-92 NSCLC, 83.6%; in the assay on NCI-H522 lung it was 92.3%. The growth was 74.3% in the assay with A549/ATCC NSCLC; 63.7% in the assay on 786-0 renal; 45.7% with COLO 205 colon; 86.3% with DU-145 prostate; 8.93% (active) with K-562 leukemia; 75.4% with MALME-3M melanoma. Also, the growth is 76.1% with MDA-MB-231 breast; 44.1% in the assay on RXF 393 renal; 77.2% with SF-268 CNS; 70% in the assay with SF-295 CNS; 67% with SF-539 CNS; 75.1% with UACC-257 melanoma. For the same molecule, the growth in the assay on M14 melanoma was 30.9%.

For the molecule `CC(Nc1c(C#N)cnc2ccc(-c3cncc(-c4n[nH]c(=O)o4)c3)cc12)c1ccccc1` (stereo not drawn), the growth is 2.2% (active) in the assay with NCI-H226 lung; -4.15% (active) in the assay on NCI-H322M lung; 8.5% (active) with HOP-62 NSCLC; 11.1% in the assay on NCI-H460 lung; -20.9% (active) in the assay on HOP-92 NSCLC; -20% (active) in the assay with NCI-H522 lung. For the same molecule, the growth with A549/ATCC NSCLC is 17.7%; with 786-0 renal, 9.83% (active); with COLO 205 colon it was -6.04% (active); in the assay on DU-145 prostate, 8.39% (active); with K-562 leukemia, 28.5%; in the assay with MALME-3M melanoma, -8.08% (active). Also, the growth in the assay on MDA-MB-231 breast is 17.2%; in the assay on RXF 393 renal, -24% (active); in the assay with SF-268 CNS it was 12.2%; in the assay with SF-295 CNS, -7.24% (active); in the assay on SF-539 CNS, -12.8% (active); in the assay on UACC-257 melanoma, 34.2%. Also, in the assay on M14 melanoma, the growth was 18.7%.

For the molecule `CNC(=O)c1cc(-n2ccc3cc(NC(=O)Nc4ccc(N5CCN(C)CC5)c(C(F)(F)F)c4)ccc32)ccn1`, the growth is 96.4% in the assay on NCI-H226 lung; 85.4% with NCI-H322M lung; 75.6% in the assay with HOP-62 NSCLC; 60% in the assay with NCI-H460 lung; 71.1% in the assay with HOP-92 NSCLC; 101% in the assay with NCI-H522 lung. Besides, the growth with A549/ATCC NSCLC is 68.2%; in the assay with 786-0 renal it was -13.7% (active); with COLO 205 colon it was 90.8%; in the assay with DU-145 prostate it was 86.5%; in the assay on K-562 leukemia, -53.3% (active); in the assay on MALME-3M melanoma, 2.37% (active). Besides, the growth in the assay on MDA-MB-231 breast was 61.5%; in the assay with RXF 393 renal it was -27.7% (active); with SF-268 CNS, 83.4%; in the assay on SF-295 CNS, -47.2% (active); in the assay on SF-539 CNS it was 1.48% (active); with UACC-257 melanoma, 72.2%. For the same molecule, the growth in the assay on M14 melanoma is 59%.
